Test results: PubChem BioAssay AID1159580 (chemical genetic matrix, 2015)
Several values for one entry are separate records, joined by “and”; a condition that tells them apart may be missing. Equal entries are not always repeated. Hit rate of the full screen: of about 5,500 compounds, about 2,000 (36%) were called active. About 18% were inconclusive and are not listed. Rule as the data show it: active = normalized growth mostly below about 0.91 (no sharp cut-off); inconclusive = no clear call, values can overlap the other calls; inactive = mostly above about 0.92. The list shows a part of the results.

Assay: chemical genetic growth profiling, strain panel (AID 1159580);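 also: tested at 20 µM; growth read once vehicle control cultures reached saturation at 30 °C; 1 = growth at the plate median or of vehicle wells; lower values mean less growth of the strain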
Details: S. cerevisiae deletion strains, growth OD

Measured: normalized growth

CC(C)c1ccc2c(c1)CCC1C(C)(C(N)=O)CCCC21C (stereo unspecified)
inactive: locus YAL013W, strain DEP1, stronger effect = lower value 0.923 | locus YAL021C, strain ccr4, stronger effect = lower value 1.01 | locus YAL026C, strain drs2, stronger effect = lower value 0.916 | locus YAL030W, strain snc1, stronger effect = lower value 0.966 | locus YBL061C, strain skt5, stronger effect = lower value 0.951 | locus YBR009C, strain hhf1, stronger effect = lower value 0.947 | locus YBR021W, strain FUR4, stronger effect = lower value 1.02 | locus YBR023C, strain chs3, stronger effect = lower value 0.916 | locus YBR171W, strain sec66, stronger effect = lower value 0.952 | locus YBR229C, strain ROT2, stronger effect = lower value 0.983 | locus YBR231C, strain swc5, stronger effect = lower value 0.993 | locus YBR279W, strain paf1, stronger effect = lower value 0.992 | locus YCL011C, strain gbp2, stronger effect = lower value 0.941 | locus YCL016C, strain dcc1, stronger effect = lower value 0.94 | locus YCL029C, strain bik1, stronger effect = lower value 0.969 | locus YCL061C, strain MRC1, stronger effect = lower value 0.953 | locus YCL069W, strain vba3, stronger effect = lower value 0.969 | locus YCR088W, strain abp1, stronger effect = lower value 0.958 | locus YDL005C, strain med2, stronger effect = lower value 0.954 | locus YDL035C, strain GPR1, stronger effect = lower value 0.88 | locus YDL040C, strain nat1, stronger effect = lower value 0.976 | locus YDL101C, strain DUN1, stronger effect = lower value 0.946 | locus YDL134C, strain PPH21, stronger effect = lower value 0.898 | locus YDL185W, strain tfp1, stronger effect = lower value 0.991 | locus YDR001C, strain nth1, stronger effect = lower value 0.948 | locus YDR069C, strain doa4, stronger effect = lower value 0.989 | locus YDR101C, strain arx1, stronger effect = lower value 0.937 | locus YDR159W, strain sac3, stronger effect = lower value 0.895 | locus YDR162C, strain NBP2, stronger effect = lower value 0.872 | locus YDR195W, strain ref2 0.922 | locus YDR297W, strain sur2, stronger effect = lower value 0.968 | locus YDR318W, strain mcm21, stronger effect = lower value 0.931 | locus YDR334W, strain swr1, stronger effect = lower value 0.965 | locus YDR335W, strain msn5, stronger effect = lower value 0.976 | locus YDR388W, stronger effect = lower value 0.972 | locus YDR502C, strain sam2, stronger effect = lower value 0.926 | locus YEL003W, strain gim4, stronger effect = lower value 0.971 | locus YEL037C, strain rad23, stronger effect = lower value 0.973 | locus YEL061C, strain CIN8 (second series), stronger effect = lower value 0.96 | locus YEL061C, strain CIN8, stronger effect = lower value 0.962 | locus YER015W, strain faa2, stronger effect = lower value 0.982 | locus YER016W, strain bim1, stronger effect = lower value 0.967 | locus YER110C, stronger effect = lower value 0.995 | locus YER111C, strain swi4, stronger effect = lower value 0.936 | locus YER155C, strain BEM2 (second series), stronger effect = lower value 0.955 | locus YFR010W, strain ubp6, stronger effect = lower value 0.957 | locus YGL078C, strain dbp3, stronger effect = lower value 0.964 | locus YGL167C, strain pmr1, stronger effect = lower value 0.945 | locus YGL173C, strain kem1, stronger effect = lower value 0.951 | locus YGL227W, strain vid30, stronger effect = lower value 0.965 | locus YGL240W, strain doc1, stronger effect = lower value 0.963 | locus YGL248W, strain PDE1, stronger effect = lower value 0.926 | locus YGL253W, strain hxk2, stronger effect = lower value 0.951 | locus YGR135W, strain pre9, stronger effect = lower value 0.932 | locus YGR252W, strain gcn5, stronger effect = lower value 0.857 | locus YHR013C, strain ard1, stronger effect = lower value 1.09 | locus YHR027C, strain rpn1, stronger effect = lower value 0.979 | locus YHR079C, strain IRE1 (second series), stronger effect = lower value 0.974 | locus YHR094C, strain hxt1, stronger effect = lower value 1 | locus YHR129C, strain ARP1, stronger effect = lower value 0.941 | locus YHR200W, strain rpn10, stronger effect = lower value 0.945 | locus YIL066C, strain RNR3, stronger effect = lower value 0.902 | locus YIL073C, strain SPO22, stronger effect = lower value 0.833 | locus YIL125W, strain kgd1, stronger effect = lower value 0.939 | locus YIR030C, strain dcg1, stronger effect = lower value 0.97 | locus YJL092W, strain hpr5, stronger effect = lower value 0.956 | locus YJL095W, strain BCK1 (second series), stronger effect = lower value 0.966 | locus YJL115W, strain asf1, stronger effect = lower value 0.976 | locus YJL129C, strain trk1, stronger effect = lower value 0.905 | locus YJL134W, strain LCB3, stronger effect = lower value 0.983 | locus YJL154C, strain vps35, stronger effect = lower value 0.961 | locus YJL164C, strain tpk1, stronger effect = lower value 0.941 | locus YJL166W, strain qcr8, stronger effect = lower value 0.965 | locus YJL168C, strain set2, stronger effect = lower value 0.993 | locus YJL187C, strain SWE1 (second series), stronger effect = lower value 0.924 | locus YJL187C, strain SWE1, stronger effect = lower value 0.968 | locus YJR043C, strain POL32, stronger effect = lower value 0.941 | locus YJR066W, strain TOR1, stronger effect = lower value 0.936 | locus YKL068W, stronger effect = lower value 0.965 | locus YKL085W, strain MDH1 (second series), stronger effect = lower value 0.944 | locus YKL085W, strain MDH1, stronger effect = lower value 0.944 | locus YKL160W, strain elf1, stronger effect = lower value 0.952 | locus YKL190W, strain CNB1, stronger effect = lower value 0.969 | locus YKR026C, strain gcn3, stronger effect = lower value 0.969 | locus YKR091W, strain srl3, stronger effect = lower value 0.963 | locus YLL001W, strain dnm1, stronger effect = lower value 0.926 | locus YLL026W, stronger effect = lower value 0.976 | locus YLL041C, strain sdh2, stronger effect = lower value 0.96 | locus YLR027C, strain aat2, stronger effect = lower value 0.979 | locus YLR058C, strain SHM2, stronger effect = lower value 0.949 | locus YLR102C, strain apc9, stronger effect = lower value 0.986 | locus YLR221C, strain rsa3, stronger effect = lower value 0.916 | locus YLR258W, strain gsy2, stronger effect = lower value 0.966 | locus YLR268W, strain sec22, stronger effect = lower value 0.917 | locus YLR320W, strain mms22, stronger effect = lower value 0.911 | locus YLR342W, strain FKS1, stronger effect = lower value 0.946 | locus YLR357W, strain rsc2, stronger effect = lower value 0.952 | locus YLR370C, strain arc18, stronger effect = lower value 0.952 | locus YLR384C, strain iki3, stronger effect = lower value 0.954 | locus YML016C, strain PPZ1, stronger effect = lower value 0.977 | locus YML032C, strain rad52, stronger effect = lower value 0.954 | locus YML120C, strain ndi1, stronger effect = lower value 0.939 | locus YML124C, strain tub3, stronger effect = lower value 0.972 | locus YMR058W, strain fet3, stronger effect = lower value 0.958 | locus YMR078C, strain ctf18, stronger effect = lower value 0.984 | locus YMR125W, strain sto1, stronger effect = lower value 0.954 | locus YMR129W, stronger effect = lower value 0.952 | locus YMR205C, strain PFK2, stronger effect = lower value 0.894 | locus YMR223W, strain ubp8, stronger effect = lower value 0.929 | locus YMR231W, strain pep5, stronger effect = lower value 0.98 | locus YMR263W, strain SAP30, stronger effect = lower value 0.943 | locus YNL067W, strain RPL9B, stronger effect = lower value 0.935 | locus YNL128W, strain TEP1, stronger effect = lower value 0.925 | locus YNL183C, strain NPR1, stronger effect = lower value 0.9 | locus YNL209W, strain ssb2, stronger effect = lower value 0.974 | locus YNL248C, strain rpa49, stronger effect = lower value 0.942 | locus YNL250W, strain rad50, stronger effect = lower value 0.97 | locus YNL271C, strain bni1, stronger effect = lower value 0.951 | locus YNL307C, strain MCK1, stronger effect = lower value 0.942 | locus YNL322C, strain KRE1 (second series), stronger effect = lower value 0.937 | locus YNR049C, strain mso1, stronger effect = lower value 0.969 | locus YOL012C, strain htz1 1.06 | locus YOL147C, strain pex11, stronger effect = lower value 0.965 | locus YOR001W, strain rrp6, stronger effect = lower value 0.973 | locus YOR069W, strain VPS5, stronger effect = lower value 0.966 | locus YOR070C, strain gyp1, stronger effect = lower value 0.955 | locus YOR080W, strain dia2, stronger effect = lower value 0.964 | locus YOR083W, strain WHI5, stronger effect = lower value 0.917 | locus YOR106W, strain vam3, stronger effect = lower value 0.955 | locus YOR136W, strain idh2, stronger effect = lower value 0.962 | locus YOR144C, strain elg1, stronger effect = lower value 0.956 | locus YOR231W, strain MKK1, stronger effect = lower value 0.891 | locus YOR265W, strain rbl2, stronger effect = lower value 0.965 | locus YOR270C, strain vph1, stronger effect = lower value 0.984 | locus YOR290C, strain snf2, stronger effect = lower value 0.902 | locus YOR316C, strain cot1, stronger effect = lower value 0.983 | locus YPL078C, strain atp4, stronger effect = lower value 0.946 | locus YPL106C, strain sse1, stronger effect = lower value 0.93 | locus YPL240C, strain hsp82, stronger effect = lower value 0.966 | locus YPL241C, strain CIN2, stronger effect = lower value 0.98 | locus YPL256C, strain CLN2, stronger effect = lower value 0.838 | locus YPR119W, strain clb2, stronger effect = lower value 0.942 | locus YPR141C, strain kar3, stronger effect = lower value 0.968 | locus YPR163C, strain tif3, stronger effect = lower value 0.966 | locus YPR167C, strain met16, stronger effect = lower value 0.985 | strain wtn01, stronger effect = lower value 0.922
active: locus YDL074C, strain BRE1, stronger effect = lower value 0.76 | locus YDL192W, strain arf1, stronger effect = lower value 0.831 | locus YDR137W, strain rgp1, stronger effect = lower value 0.679 | locus YDR392W, strain spt3, stronger effect = lower value 0.627 | locus YER155C, strain BEM2, stronger effect = lower value 0.89 | locus YER167W, strain BCK2, stronger effect = lower value 0.898 | locus YGL086W, strain mad1, stronger effect = lower value 0.894 | locus YGR229C, strain SMI1, stronger effect = lower value 0.654 | locus YHR079C, strain IRE1, stronger effect = lower value 0.848 | locus YHR142W, strain chs7, stronger effect = lower value 0.801 | locus YKL009W, strain mrt4, stronger effect = lower value 0.856 | locus YKR001C, strain vps1, stronger effect = lower value 0.78 | locus YLR039C, strain RIC1, stronger effect = lower value 0.569 | locus YLR113W, strain HOG1, stronger effect = lower value 0.78 | locus YLR262C, strain YPT6 (second series), stronger effect = lower value 0.734 | locus YLR262C, strain YPT6, stronger effect = lower value 0.498 | locus YLR330W, strain CHS5, stronger effect = lower value 0.909 | locus YLR342W, strain FKS1 (second series), stronger effect = lower value 0.645 | locus YLR371W, strain rom2, stronger effect = lower value 0.671 | locus YLR418C, strain cdc73, stronger effect = lower value 0.76 | locus YMR307W, strain GAS1, stronger effect = lower value 0.418 | locus YNL071W, strain lat1, stronger effect = lower value 0.916 | locus YNL233W, strain BNI4, stronger effect = lower value 0.792 | locus YNL298W, strain CLA4, stronger effect = lower value 0.887 | locus YNR052C, strain pop2, stronger effect = lower value 0.847 | locus YOR061W, strain CKA2, stronger effect = lower value 0.885 | locus YOR184W, strain ser1, stronger effect = lower value 0.703 | locus YPL051W, strain arl3, stronger effect = lower value 0.915
0.815 (active) and 0.881 (inactive): locus YHR030C, strain SLT2, stronger effect = lower value
0.695 (active) and 0.911 (inactive): locus YJL095W, strain BCK1, stronger effect = lower value
